For 3 compounds, residual activity results are on record in ChEMBL document CHEMBL2218924, “A broad activity screen in support of a chemogenomic map for kinase signalling research and drug discovery” (Biochem J, 2013).

Structures are written as SMILES.

Assay [1] concerns the target T1, Muscle, skeletal receptor tyrosine-protein kinase (Homo sapiens) (UniProt O15146).
T1 sequence (whole entry): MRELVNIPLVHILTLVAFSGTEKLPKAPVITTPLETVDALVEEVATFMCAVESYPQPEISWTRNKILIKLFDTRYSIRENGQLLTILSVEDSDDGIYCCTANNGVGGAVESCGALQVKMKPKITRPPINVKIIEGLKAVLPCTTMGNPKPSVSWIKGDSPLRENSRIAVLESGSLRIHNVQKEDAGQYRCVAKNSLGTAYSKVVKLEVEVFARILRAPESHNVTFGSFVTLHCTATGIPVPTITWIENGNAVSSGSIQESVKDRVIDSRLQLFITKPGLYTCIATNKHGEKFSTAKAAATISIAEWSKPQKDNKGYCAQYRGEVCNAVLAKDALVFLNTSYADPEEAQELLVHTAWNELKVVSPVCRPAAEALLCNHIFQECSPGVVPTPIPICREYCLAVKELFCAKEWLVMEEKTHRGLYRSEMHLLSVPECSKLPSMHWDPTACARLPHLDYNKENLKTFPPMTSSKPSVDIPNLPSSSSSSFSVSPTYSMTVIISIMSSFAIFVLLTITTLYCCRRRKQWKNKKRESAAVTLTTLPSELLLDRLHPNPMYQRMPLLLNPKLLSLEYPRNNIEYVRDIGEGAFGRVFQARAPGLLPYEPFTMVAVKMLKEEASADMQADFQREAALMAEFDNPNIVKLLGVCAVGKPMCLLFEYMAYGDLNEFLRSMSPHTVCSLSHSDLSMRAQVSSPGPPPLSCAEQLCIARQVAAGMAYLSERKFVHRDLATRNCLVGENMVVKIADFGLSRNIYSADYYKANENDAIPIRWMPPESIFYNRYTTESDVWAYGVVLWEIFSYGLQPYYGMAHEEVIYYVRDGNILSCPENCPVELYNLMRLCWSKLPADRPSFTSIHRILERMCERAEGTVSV
The following applies: at 1 µM.

Assay [2] addresses T1, Muscle, skeletal receptor tyrosine-protein kinase (Homo sapiens). As to conditions: at 10 µM.
Assay [3] concerns the target T2, Serine/threonine-protein kinase Nek11 (Homo sapiens) (UniProt Q8NG66).
T2 sequence (whole entry): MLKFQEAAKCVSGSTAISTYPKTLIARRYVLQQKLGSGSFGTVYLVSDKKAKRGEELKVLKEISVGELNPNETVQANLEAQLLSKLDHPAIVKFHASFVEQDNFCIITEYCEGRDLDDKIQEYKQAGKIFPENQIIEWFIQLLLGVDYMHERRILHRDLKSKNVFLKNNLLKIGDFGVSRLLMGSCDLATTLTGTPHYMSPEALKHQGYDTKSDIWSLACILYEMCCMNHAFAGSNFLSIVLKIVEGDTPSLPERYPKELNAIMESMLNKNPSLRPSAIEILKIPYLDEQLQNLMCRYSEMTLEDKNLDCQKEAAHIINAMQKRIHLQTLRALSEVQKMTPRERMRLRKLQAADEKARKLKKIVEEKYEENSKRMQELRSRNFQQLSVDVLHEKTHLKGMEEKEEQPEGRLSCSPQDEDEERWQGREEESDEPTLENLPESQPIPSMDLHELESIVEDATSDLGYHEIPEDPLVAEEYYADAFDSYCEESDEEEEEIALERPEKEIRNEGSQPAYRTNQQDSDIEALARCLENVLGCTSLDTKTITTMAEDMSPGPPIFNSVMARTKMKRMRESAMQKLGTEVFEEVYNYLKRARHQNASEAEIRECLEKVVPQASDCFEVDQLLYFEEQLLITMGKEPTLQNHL
The following applies: at 1 µM.

For assay [4], the target named is T2, Serine/threonine-protein kinase Nek11 (Homo sapiens). As to conditions: at 10 µM.
The target of assay [5] is T3, Serine/threonine-protein kinase Nek2 (Homo sapiens) (UniProt P51955).
T3 sequence (whole entry): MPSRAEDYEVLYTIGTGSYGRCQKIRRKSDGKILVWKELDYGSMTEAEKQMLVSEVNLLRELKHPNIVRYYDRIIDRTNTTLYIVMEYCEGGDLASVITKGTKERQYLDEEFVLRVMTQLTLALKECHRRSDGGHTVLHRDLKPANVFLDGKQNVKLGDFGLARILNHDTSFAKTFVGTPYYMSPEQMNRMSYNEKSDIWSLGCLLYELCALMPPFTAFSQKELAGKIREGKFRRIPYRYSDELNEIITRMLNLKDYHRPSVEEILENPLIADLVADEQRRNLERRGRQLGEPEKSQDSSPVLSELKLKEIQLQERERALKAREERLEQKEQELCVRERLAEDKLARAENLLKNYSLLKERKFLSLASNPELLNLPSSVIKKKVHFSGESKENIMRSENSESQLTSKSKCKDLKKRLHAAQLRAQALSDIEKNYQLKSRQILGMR
The following applies: at 1 µM.

Assay [6] has as its target T3, Serine/threonine-protein kinase Nek2 (Homo sapiens). As to conditions: at 10 µM.
Assay [7] addresses T4, Serine/threonine-protein kinase Nek3 (Homo sapiens) (UniProt P51956).
T4 sequence (whole entry): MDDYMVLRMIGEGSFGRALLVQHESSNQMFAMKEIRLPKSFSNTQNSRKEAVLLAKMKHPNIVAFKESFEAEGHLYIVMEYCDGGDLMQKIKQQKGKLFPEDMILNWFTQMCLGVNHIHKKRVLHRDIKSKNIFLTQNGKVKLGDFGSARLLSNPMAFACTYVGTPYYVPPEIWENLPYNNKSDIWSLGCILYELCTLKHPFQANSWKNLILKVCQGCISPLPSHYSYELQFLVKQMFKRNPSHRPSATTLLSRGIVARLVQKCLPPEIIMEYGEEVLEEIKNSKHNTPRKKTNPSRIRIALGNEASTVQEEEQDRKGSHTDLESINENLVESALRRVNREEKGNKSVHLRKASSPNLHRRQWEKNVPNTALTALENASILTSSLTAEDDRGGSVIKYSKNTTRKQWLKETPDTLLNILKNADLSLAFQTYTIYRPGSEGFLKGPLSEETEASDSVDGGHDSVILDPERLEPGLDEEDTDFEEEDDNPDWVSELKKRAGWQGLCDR
The following applies: at 1 µM.

For assay [8], the target named is T4, Serine/threonine-protein kinase Nek3 (Homo sapiens). The following applies: at 10 µM.
Assay [9] concerns the target Serine/threonine-protein kinase tousled-like 2 (Homo sapiens) (UniProt Q86UE8). As to conditions: at 1 µM.
Assay [10] shares this target. As to conditions: at 10 µM.
In assay [11] the target is T5, Testis-specific serine/threonine-protein kinase 1 (Homo sapiens) (UniProt Q9BXA7).
T5 sequence (whole entry): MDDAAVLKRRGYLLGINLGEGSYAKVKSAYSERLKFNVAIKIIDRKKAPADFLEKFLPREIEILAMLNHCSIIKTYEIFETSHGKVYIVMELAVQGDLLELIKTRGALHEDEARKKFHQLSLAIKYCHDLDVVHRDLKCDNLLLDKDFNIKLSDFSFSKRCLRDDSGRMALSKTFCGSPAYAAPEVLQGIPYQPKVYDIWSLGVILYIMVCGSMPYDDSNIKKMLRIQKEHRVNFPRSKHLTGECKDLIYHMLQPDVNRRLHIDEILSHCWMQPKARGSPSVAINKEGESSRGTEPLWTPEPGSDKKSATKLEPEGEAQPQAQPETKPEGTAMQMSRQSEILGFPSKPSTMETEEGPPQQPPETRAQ
As to conditions: at 1 µM.

The target in assay [12] is T5, Testis-specific serine/threonine-protein kinase 1 (Homo sapiens). The following applies: at 10 µM.
In assay [13] the target is T6, Testis-specific serine/threonine-protein kinase 2 (Homo sapiens) (UniProt Q96PF2).
T6 sequence (whole entry): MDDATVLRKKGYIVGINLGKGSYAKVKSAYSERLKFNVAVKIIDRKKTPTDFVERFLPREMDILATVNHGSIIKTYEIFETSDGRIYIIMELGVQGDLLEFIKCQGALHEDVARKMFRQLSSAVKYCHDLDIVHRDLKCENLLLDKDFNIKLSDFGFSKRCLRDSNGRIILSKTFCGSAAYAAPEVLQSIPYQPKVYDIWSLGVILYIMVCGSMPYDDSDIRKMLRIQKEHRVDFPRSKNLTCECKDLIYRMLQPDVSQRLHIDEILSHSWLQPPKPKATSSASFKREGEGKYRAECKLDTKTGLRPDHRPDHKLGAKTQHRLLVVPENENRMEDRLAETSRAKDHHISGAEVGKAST
As to conditions: at 10 µM.

Assay [14] has as its target T7, Tyrosine-protein kinase Tec (Homo sapiens) (UniProt P42680).
T7 sequence (whole entry): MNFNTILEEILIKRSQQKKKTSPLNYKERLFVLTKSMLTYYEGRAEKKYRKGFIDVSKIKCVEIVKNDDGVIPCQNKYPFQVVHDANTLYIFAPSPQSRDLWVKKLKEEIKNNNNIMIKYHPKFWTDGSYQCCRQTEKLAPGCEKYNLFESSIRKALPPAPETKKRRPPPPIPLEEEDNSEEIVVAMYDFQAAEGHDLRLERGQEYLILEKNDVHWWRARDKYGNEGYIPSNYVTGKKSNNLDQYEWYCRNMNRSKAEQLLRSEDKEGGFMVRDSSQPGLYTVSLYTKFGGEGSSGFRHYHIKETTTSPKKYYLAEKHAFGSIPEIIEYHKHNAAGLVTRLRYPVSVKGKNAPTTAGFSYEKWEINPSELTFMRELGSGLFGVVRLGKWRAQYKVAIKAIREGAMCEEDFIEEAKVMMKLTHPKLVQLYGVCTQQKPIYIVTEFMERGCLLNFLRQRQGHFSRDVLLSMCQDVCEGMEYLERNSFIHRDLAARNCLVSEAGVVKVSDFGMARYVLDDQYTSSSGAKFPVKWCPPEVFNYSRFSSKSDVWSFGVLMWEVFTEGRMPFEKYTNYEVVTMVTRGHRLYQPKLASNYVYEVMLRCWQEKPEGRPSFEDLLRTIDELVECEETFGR
As to conditions: at 1 µM.

Assay [15] addresses T7, Tyrosine-protein kinase Tec (Homo sapiens). As to conditions: at 10 µM.
Assay [16] has as its target Angiopoietin-1 receptor (Homo sapiens) (UniProt Q02763). The following applies: at 1 µM.
The target is the same in assay [17]. The following applies: at 10 µM.
Assay [18] has as its target High affinity nerve growth factor receptor (Homo sapiens) (UniProt P04629). As to conditions: at 1 µM.
The target is the same in assay [19]. As to conditions: at 10 µM.
Assay [20] deals with BDNF/NT-3 growth factors receptor (Homo sapiens) (UniProt Q16620). The following applies: at 1 µM.
Sequence of BDNF/NT-3 growth factors receptor (Homo sapiens) (Q16620 32-822 limits assumed): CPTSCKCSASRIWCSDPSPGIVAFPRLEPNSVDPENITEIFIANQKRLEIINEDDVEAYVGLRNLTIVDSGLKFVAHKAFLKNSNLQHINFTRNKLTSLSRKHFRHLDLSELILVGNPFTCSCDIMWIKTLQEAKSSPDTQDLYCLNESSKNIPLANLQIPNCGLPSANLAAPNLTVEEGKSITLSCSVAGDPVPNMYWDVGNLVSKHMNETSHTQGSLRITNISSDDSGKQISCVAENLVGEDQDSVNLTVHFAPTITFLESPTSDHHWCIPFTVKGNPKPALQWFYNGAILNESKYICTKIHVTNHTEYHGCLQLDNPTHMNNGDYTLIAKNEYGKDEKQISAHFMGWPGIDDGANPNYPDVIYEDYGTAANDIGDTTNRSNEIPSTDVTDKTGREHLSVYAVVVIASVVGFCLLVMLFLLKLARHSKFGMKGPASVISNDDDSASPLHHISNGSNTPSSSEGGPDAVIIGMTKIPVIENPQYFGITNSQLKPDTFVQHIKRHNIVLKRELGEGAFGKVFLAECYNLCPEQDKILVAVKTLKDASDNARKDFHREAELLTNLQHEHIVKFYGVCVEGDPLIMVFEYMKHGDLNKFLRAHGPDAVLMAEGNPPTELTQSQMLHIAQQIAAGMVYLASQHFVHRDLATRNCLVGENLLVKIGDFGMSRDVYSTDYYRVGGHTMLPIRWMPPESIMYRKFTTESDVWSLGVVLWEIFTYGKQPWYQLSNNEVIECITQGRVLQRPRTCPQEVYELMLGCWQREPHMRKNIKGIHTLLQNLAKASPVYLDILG

Sequence of Serine/threonine-protein kinase tousled-like 2 (Homo sapiens) (Q86UE8 whole entry, looked up): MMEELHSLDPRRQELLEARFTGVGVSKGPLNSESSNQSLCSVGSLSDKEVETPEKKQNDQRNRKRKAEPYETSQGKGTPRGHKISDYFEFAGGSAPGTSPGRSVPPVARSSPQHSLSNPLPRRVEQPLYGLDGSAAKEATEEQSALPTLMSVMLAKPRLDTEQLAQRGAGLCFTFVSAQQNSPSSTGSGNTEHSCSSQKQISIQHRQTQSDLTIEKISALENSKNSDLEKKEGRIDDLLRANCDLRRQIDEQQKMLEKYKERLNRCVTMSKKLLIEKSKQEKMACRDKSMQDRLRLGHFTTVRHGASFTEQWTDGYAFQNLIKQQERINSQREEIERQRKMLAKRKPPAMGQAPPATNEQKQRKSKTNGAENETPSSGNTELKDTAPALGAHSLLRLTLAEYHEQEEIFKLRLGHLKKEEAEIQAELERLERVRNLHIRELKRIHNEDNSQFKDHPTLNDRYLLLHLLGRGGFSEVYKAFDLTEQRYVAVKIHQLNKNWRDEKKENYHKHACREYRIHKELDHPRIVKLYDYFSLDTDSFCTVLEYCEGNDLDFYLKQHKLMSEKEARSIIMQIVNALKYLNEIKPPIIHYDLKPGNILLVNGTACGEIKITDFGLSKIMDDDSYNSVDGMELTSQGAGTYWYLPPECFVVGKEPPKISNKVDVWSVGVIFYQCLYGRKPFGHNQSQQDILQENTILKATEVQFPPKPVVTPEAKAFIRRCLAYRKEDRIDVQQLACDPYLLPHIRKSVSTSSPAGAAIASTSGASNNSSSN
Sequence of High affinity nerve growth factor receptor (Homo sapiens) (P04629 33-796 limits assumed): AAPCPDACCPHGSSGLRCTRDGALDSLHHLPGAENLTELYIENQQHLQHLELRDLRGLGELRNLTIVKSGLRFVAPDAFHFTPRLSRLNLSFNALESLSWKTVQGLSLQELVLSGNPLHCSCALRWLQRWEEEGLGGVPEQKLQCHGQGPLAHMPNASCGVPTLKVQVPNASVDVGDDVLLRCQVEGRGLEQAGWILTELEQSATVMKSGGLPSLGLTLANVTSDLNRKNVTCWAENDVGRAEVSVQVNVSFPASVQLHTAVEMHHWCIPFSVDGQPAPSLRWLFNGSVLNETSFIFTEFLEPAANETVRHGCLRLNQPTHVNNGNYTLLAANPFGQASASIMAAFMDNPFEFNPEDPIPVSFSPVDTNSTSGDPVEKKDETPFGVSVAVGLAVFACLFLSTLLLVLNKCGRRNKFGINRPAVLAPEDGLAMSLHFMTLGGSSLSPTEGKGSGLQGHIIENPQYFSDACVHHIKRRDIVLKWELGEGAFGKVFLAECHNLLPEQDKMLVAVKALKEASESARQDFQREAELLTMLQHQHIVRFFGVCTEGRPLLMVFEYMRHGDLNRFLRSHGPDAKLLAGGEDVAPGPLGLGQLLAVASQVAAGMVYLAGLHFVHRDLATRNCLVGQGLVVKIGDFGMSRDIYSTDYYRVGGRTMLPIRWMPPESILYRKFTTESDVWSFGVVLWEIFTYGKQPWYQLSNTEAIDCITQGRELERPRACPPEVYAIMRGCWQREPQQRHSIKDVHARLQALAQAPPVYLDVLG
Sequence of Angiopoietin-1 receptor (Homo sapiens) (Q02763 whole entry): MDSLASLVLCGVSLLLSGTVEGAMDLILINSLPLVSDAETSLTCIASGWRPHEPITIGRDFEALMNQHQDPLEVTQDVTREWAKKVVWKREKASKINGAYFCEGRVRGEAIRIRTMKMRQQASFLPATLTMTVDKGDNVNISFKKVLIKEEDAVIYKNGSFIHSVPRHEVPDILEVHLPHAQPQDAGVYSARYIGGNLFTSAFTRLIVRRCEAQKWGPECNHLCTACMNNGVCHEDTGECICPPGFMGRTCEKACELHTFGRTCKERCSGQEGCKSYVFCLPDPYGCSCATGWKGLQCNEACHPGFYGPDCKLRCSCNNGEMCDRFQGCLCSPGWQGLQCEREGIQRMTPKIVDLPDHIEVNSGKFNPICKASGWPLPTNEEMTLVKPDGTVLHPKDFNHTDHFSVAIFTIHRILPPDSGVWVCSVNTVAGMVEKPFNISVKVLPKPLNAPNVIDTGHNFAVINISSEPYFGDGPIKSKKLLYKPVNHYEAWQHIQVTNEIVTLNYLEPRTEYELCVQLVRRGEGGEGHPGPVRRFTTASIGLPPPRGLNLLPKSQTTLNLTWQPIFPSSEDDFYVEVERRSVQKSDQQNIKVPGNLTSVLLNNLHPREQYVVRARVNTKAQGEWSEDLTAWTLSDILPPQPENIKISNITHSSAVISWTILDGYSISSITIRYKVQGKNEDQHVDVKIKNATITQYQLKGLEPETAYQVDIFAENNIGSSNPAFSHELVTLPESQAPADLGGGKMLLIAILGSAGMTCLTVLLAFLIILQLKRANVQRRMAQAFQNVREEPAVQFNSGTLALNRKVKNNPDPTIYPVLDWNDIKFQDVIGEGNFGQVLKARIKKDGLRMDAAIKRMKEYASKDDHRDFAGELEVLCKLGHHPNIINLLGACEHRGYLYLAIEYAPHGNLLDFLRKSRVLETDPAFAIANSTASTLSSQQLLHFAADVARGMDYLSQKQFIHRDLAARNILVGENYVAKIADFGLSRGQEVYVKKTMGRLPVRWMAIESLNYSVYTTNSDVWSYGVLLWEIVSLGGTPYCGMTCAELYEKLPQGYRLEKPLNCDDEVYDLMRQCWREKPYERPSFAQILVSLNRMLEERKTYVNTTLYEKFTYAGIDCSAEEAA

Usually residual activity stands for the signal under treatment as a percentage of the control signal. In the case of `O=C1NC(=O)c2c1c1c3ccccc3[nH]c1c1[nH]c3cc(Br)ccc3c21`, the residual activity stood at 104% in [1]; 90% in assay [2]; 62% in [3]; 73% in assay [4]; 91% in [5]; 88% in assay [6]. Besides, the residual activity in [7] stood at 85%; in [8], 92%; in assay [9] it was 85%; in [10], 86%; in assay [11], 110%; in assay [12], 91%. The residual activity in [13] turned out to be 86%; in assay [14], 98%; in assay [15], 82%; in assay [16], 94%; in [17], 81%; in [18], 37%. Also, the residual activity in assay [19] came to 27%; in [20] it was 74%.

Consider `N#C/C(=C(\N)Sc1ccc(N)cc1)c1ccccc1C(F)(F)F`, for which the residual activity in assay [1] amounted to 86%; in assay [2], 84%; in assay [3], 64%; in assay [4], 68%; in [5] it was 93%; in assay [6], 91%. The residual activity was found to be 75% in assay [7]; 103% in [8]; 98% in [9]; 93% in assay [10]; 99% in assay [11]; 82% in assay [12]. In addition, the residual activity amounted to 67% in assay [13]; 93% in [14]; 63% in assay [15]; 111% in [16]; 87% in assay [17]; 90% in assay [18]. Besides, the residual activity in [19] amounted to 85%; in [20], 78%.

Regarding `CC[n+]1c(/C=C/N(C)c2ccccc2)n(-c2ccccc2)c2ccc(-c3nc4ccccc4s3)cc21`, the residual activity in [1] was found to be 114%; in assay [2], 58%; in [3], 71%; in [4], 99%; in assay [5], 83%; in assay [6], 123%. Further, the residual activity in assay [7] worked out at 116%; in assay [8] it was 92%; in [9] it was 109%; in assay [10] it was 80%; in [11], 102%; in [12] it was 73%. In addition, the residual activity in assay [13] amounted to 78%; in [14], 77%; in assay [15], 27%; in assay [16], 103%; in assay [17] it was 30%; in assay [18] it was 85%. Besides, the residual activity in assay [19] turned out to be 34%; in assay [20], 67%.
